# Measurements from PubChem BioAssay AID777 (Sanford-Burnham Center for Chemical Genomics, 2007).
# Among all 96,000 compounds or so, about 19,000 (20%) were called active. These entries were drawn from the full list. A number with no mark means an inactive call.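 How the source made its calls: active means blocking of liver enzyme CYP2C9 beyond about 50% at 5 µM (limit read from the data); inactive means the rest.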
# Target: Cytochrome P450 2C9 (Homo sapiens) (UniProt P11712)
# Assay: blockers of cytochrome P450 2C9 activity – biochemical, luminescence, ADME assay, primary screen (AID 777)
# Details: CYP2C9 Supersomes, luciferin-H conversion, at 5 µM, hits give high values
# Sequence of Cytochrome P450 2C9 (Homo sapiens) (P11712 whole entry, looked up): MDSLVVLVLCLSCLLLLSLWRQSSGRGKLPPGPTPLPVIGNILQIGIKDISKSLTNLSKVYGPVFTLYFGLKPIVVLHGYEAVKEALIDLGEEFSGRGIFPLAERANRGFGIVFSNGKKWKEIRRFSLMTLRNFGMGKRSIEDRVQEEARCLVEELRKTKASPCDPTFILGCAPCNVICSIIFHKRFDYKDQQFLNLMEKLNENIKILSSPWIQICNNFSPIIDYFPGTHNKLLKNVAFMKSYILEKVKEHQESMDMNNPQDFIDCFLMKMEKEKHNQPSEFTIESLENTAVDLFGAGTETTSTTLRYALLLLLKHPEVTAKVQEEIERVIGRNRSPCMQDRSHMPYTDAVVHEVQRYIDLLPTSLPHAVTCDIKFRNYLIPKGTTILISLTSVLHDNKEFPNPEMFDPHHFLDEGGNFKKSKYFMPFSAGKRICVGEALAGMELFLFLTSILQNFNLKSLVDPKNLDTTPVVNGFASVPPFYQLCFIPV
row,Structure (SMILES),inhibition
1,Cc1cc(C(=O)Nc2c(C)nn(Cc3ccccc3)c2C)on1,22.4%
2,COc1cccc(N2C(=O)C3CCCN3C2c2ccc(F)cc2)c1 (centres undefined),-9.4%
3,CCCCc1cc(=O)oc2cc(C)cc(OCc3nn[nH]n3)c12,67.5% (active)
4,COC(=O)c1ccc(CN(c2ccccc2OC)S(=O)(=O)c2cccs2)o1,94.6% (active)
5,Cc1cc(C)c(S(=O)(=O)c2ccccc2)c(OC(=O)c2c(F)cccc2Cl)n1,32.9%
6,O=C(O)c1ccccc1NC(=S)NC(NC(=O)c1ccccc1[N+](=O)[O-])C(Cl)(Cl)Cl (centres undefined),72.3% (active)
7,CCOC(=O)C1CCN(Cc2coc3ccc(Cl)cc3c2=O)CC1,-49.2%
8,C=CCn1c(SCn2nnc3ccccc3c2=O)nnc1-c1ccc(Cl)cc1,67.1% (active)
9,O=C(COc1ccccc1)N1CCc2ccccc2C1,39.9%
10,O=P(O)(CP(=O)(c1ccccc1)c1ccccc1)c1ccccc1O,-5.8%
11,COC(=O)c1cc(OC)c(OC)cc1NC(=O)CSc1ccc(C)cc1,21.1%
12,O=C(CCS(=O)(=O)c1cccc2nsnc12)N1CCN(c2ccccc2F)CC1,-136%
13,NC(=O)c1ccsc1NC(=O)c1ccco1,61.4% (active)
14,CC(=O)Nc1ccc(S(=O)(=O)Nc2cccc(NC(=O)C(C)(C)C)c2)cc1,59.2% (active)
15,COc1ccc(-c2nnc(SC(C)C#N)o2)cc1 (centres undefined),13.9%
16,O=S(=O)(c1cccc(-c2nnc(SC(F)F)n2-c2ccccc2)c1)N1CCCCC1,21.2%
17,CCc1ccc(NC(=O)CSc2nc3ccccc3c(=O)n2CCN2CCOCC2)cc1,47.5%
18,CS(=O)(=O)N(CC(=O)Nc1ccc(Cl)c(Cl)c1)C1CCCCC1,59.4% (active)
19,COc1ccc(/C(O)=C2\C(=O)C(=O)N(Cc3ccco3)C2c2ccc(OC)cc2OC)cc1 (centres undefined),21.7%
20,Cn1c(C(=O)OC(C(=O)NC2CCCCC2)c2ccccn2)cc2sccc21 (centres undefined),-7.2%
21,CS(=O)(=O)N1CCCC(C(=O)N2CCOCC2)C1 (centres undefined),-11.8%
22,Oc1ccc(CNc2ccccc2O)cc1,22.4%
23,C=CCNC(=S)NNc1ncnc2sc3c(c12)CC(C)(C)OC3,19.6%
24,CCCCNC(=O)OC(C)CNC(=O)OC (centres undefined),-7.6%

row,Structure (SMILES),inhibition
1,Cc1cc(NC(=O)CCC2COc3ccccc3O2)no1 (centres undefined),7.1%
2,Fc1ccc2nc(-c3ccccc3)nc(SCc3nnc(-c4ccccc4)o3)c2c1,76.7% (active)
3,CC(=O)Nc1ccc(S(=O)(=O)N2CCC(N(C)CCC(C)C)CC2)cc1,19.4%
4,CC1=CC(C)(C)N(C(=O)CSc2nnc(-c3ccccc3)o2)c2ccc(C)cc21,11.9%
5,COc1ccccc1NC(=O)CSc1nnc(Cc2cccn2C)n1-c1ccc(F)cc1,62.7% (active)
6,COC(=O)c1ccc(Cc2ccccc2)o1,-29.6%
7,Cc1ccc2c(c1)c1ncn(CCC3=CCCCC3)c(=O)c1n2C,87.4% (active)
8,CSc1nc(O)c(Cc2ccccc2)c(=O)[nH]1,7.9%
9,CN(CC#CCC(c1ccccc1)c1ccccc1)C(C)(C)C,25.6%
10,Cc1ccc(S(=O)(=O)Nc2ccccc2CNc2c(C)n(C)n(-c3ccccc3)c2=O)cc1,83.9% (active)
11,C=CCNc1ncnc2ccc(Br)cc12,-10.3%
12,CCN1CCN(C(=O)c2cc3cc4ccc(OC)cc4nc3s2)CC1,-5.1%
13,CCc1nnc(NC(=O)c2ccc(S(=O)(=O)NC3CCCCC3)cc2)s1,20.2%
14,Cc1ccc(N(CC(=O)Nc2cc(C)cc(C)c2)S(=O)(=O)c2cccc3nonc23)cc1,48.7%
15,CCCCCCC(=O)Nc1nc(C)c(-c2csc(Nc3cccc(OC)c3)n2)s1,19.4%
16,COC(=O)c1ccccc1NC(=O)c1ccccc1NS(C)(=O)=O,80.6% (active)
17,CN(C)c1ccc(NC(=O)c2ccncc2)c2ccccc12,43.9%
18,CC1CCCC(NC(=O)CSc2nccn2C)C1C (centres undefined),-4.4%
19,CCc1cc(Br)ccc1NC(=O)C1CCCO1 (centres undefined),-2.1%
20,O=C(O)CCC(=O)NCc1ccc(C(=O)O)cc1,6.1%
21,COc1ccc(OCCCC(=O)Oc2ccc(OC)cc2)cc1,11.2%
22,Cn1c2c(c(=O)n(C)c1=O)CN(Cc1ccco1)CN2,-11.6%
23,COc1ccc(NC(=O)ON=C2c3ccccc3-c3ccccc32)cc1,16%
24,O=c1c2c(nc3nc[nH]n13)CCC2,-10.5%

row,Structure (SMILES),inhibition
1,OCCN(Cc1ccccc1)Cc1ccc(Cl)cc1,87.6% (active)
2,CCCn1c(SCC(=O)Nc2cccc(C(=O)OCC)c2)nnc1-c1ccoc1C,15.8%
3,CCOC(=O)N1CCC(O)(c2cc(C)c(C)cc2C)CC1,67.1% (active)
4,CN1C(=O)c2ccccc2C(C(=O)NCCCN2CCCC2)C1c1c[nH]c2ccccc12 (centres undefined),4.5%
5,O=[N+]([O-])c1cccc(-c2nnc3c4ccccc4c4ccccc4n23)c1,11.9%
6,Cc1cccc(N(CC(=O)Nc2ccc(-c3nc4ccc(C)cc4s3)cc2)S(C)(=O)=O)c1,6.7%
7,Cc1nc2ncnn2c(C)c1CCC(=O)N1CCN(C(=O)c2ccco2)CC1,-8.6%
8,CCC(c1nnnn1C1CCCC1)N(Cc1cccs1)Cc1cc2cccc(C)c2[nH]c1=O (centres undefined),-52.1%
9,Cc1ccc(C)c(N2CCN(C(=O)CCCCn3c(=O)[nH]c4ccccc4c3=O)CC2)c1,61.9% (active)
10,CCCCNC(=O)c1onc(CSc2cccc(OC)c2)c1C(=O)O,82.5% (active)
11,CC(C)c1ccc(-c2nn[nH]n2)cc1,9.2%
12,COc1cc(/C=N/O)cc(Br)c1OCc1cccc(Cl)c1,-39.5%
13,C=CCOc1nc2c(c(=O)n(C)c(=O)n2C)n1Cc1ccc(Cl)cc1Cl,8.1%
14,Cc1cc(C)nc(SCc2ccccc2C#N)n1,-24.8%
15,Cc1ccc(C(=O)NC2CCN(C(=O)N3CCOCC3)CC2)cc1,-6.4%
16,CCn1c(-c2ccoc2C)n[nH]c1=S,2.9%
17,COc1ccc(C(=O)Nc2nc(-c3ccc(S(=O)(=O)N4CCOCC4)cc3)cs2)cc1,62.5% (active)
18,CCCc1cc(=O)[nH]c(SCC(=O)OCc2ccccc2)n1,38.5%
19,COC(=O)c1cc(S(=O)(=O)NC2CCN(Cc3ccccc3)CC2)cn1C,-9.6%
20,CC(=NCc1ccco1)C1=C(O)c2ccccc2C1=O,78.9% (active)
21,CCN1CCN(Cc2c(O)ccc3c(=O)c(-c4ccc(OC)c(OC)c4)c(C(F)(F)F)oc23)CC1,8.1%
22,CN(C)c1cc(N)c2ccccc2n1 (tested in a mixture with another compound),-21.6%
23,O=C(NCc1cccs1)C1CCN(S(=O)(=O)c2ccc3c(c2)OCCO3)CC1,-174%
24,COc1cc(CC(=O)NCc2cccs2)cc(OC)c1OC,-31%

row,Structure (SMILES),inhibition
1,Cc1cccn2c(=O)c(/C=C3\SC(=S)N(CC(C)C)C3=O)c(NCCCOC(C)C)nc12,27%
2,COc1ccc(-n2c(SC)nc(O)cc2=O)cc1,-81.1%
3,Cc1ccc(-n2ncc3c2ncn2nc(-c4ccco4)nc32)c(C)c1,0.2%
4,CNC(=O)Nc1cc(C(C)(C)C)no1,7.8%
5,CCCCOC(=O)NCN1C(=O)C2C3C=CC(C3)C2C1=O (centres undefined),-5.7%
6,Cc1nc2nc(COc3ccccc3)[nH]n2c(=O)c1Cc1ccccc1,17.5%
7,O=C(Nc1cccc2c1CCCC2)C1CCN(C(=O)NC2CCCCC2)CC1,1.9%
8,Cc1ccc(NC(=S)NC2CCCC2)cc1,29.5%
9,CCOC(=O)C1(Cc2ccc(O)cc2)NC(c2ccccc2F)C2C(=O)N(C)C(=O)C21 (centres undefined),-15.1%
10,Cc1nnc(NC(=O)Cn2c(=O)sc3ccccc32)s1,67.6% (active)
11,c1ccc2c(-c3nn4nnnc4c4ccccc34)cccc2c1,13.8%
12,c1cnc(Nc2nc(-c3ccc4ccccc4c3)cs2)nc1,-3.5%
13,CCCCNC(=O)CCNC(=O)c1ccc(C(C)(C)C)cc1,41.3%
14,Cc1cccc2cc(CN(Cc3ccc4c(c3)OCO4)Cc3nnnn3C3CCCC3)c(=O)[nH]c12,38.4%
15,CC1(C)C/C(=C(/C#N)C(N)=O)CCO1,-18.3%
16,COc1cc(-c2noc(C3CCCN(S(=O)(=O)c4cccc(Cl)c4)C3)n2)cc(OC)c1OC (centres undefined),85.3% (active)
17,O=S(=O)(c1ccc(Sc2nnc3ccccn23)nc1)N1CCOCC1,-4.9%
18,N#Cc1c(NC(=O)CCCN2C(=O)c3ccccc3C2=O)oc(-c2ccccc2)c1-c1ccccc1,50.3% (active)
19,COc1ccc(-c2nnc(SCC(=O)c3cccs3)o2)c(OC)c1,16.1%
20,CCOn1c(SC(C)C)nc2ccccc2c1=O,17.6%
21,CCC(c1nnnn1Cc1ccccc1)N(Cc1cc2cc(OC)ccc2[nH]c1=O)CC1CCCO1 (centres undefined),66.2% (active)
22,Cc1ccc(S(=O)(=O)N2CCCC2CO)cc1 (centres undefined),-37%
